The values below come from PubChem BioAssay AID504850 (National Center for Advancing Translational Sciences (NCATS), 2011).

About 1,200 (52%) of roughly 2,300 compounds were called active. Roughly 34% stayed inconclusive and do not appear here. The set was probably picked from earlier hits. Some of the results follow. Values without a mark were called inactive. Calls come from the whole dose curve; as a rule, active = well fitted inhibition curve with a large enough effect; inconclusive = small, poorly fitted or top-dose-only effect, or effect the other way; inactive = no such curve, though single readings can be large or run the other way.
% is set by controls: 0 for no effect and ±100 for the full control effect; potency is the fitted concentration of half-maximal effect.

This assay can be described thus: Confirmation screen for delayed death inhibitors of the malarial parasite plastid, 48 hour incubation. Note: nearly all actives have a fitted effect of over 65% in size. To be noted: P. falciparum-infected erythrocytes, luciferase growth; series mostly up to 28.7 µM; activity change, negative = inhibition: at the top concentration. The method, boiled down: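 Erythrocytes infected with luciferase-expressing P. falciparum (2% hematocrit, 0.1% parasitemia) incubated with compounds 48 hours at 37 C, 5% CO2, in RPMI/Albumax. Growth inhibition scored as reduced luminescence after detection reagent.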
Take `CC[C@@H](C)C(NC(=O)OC(C)(C)C)c1cn([C@@H](Cc2ccc(O)cc2)C(=O)N2CCN(C(=O)OC(C)(C)C)CC2)nn1` (some centres undefined): the Potency is 12.6 µM (active). Turning to `COc1ccc(CN2CCN(Cc3cc4ccccc4o3)CC2CCO)cc1C` (centres undefined), the Potency is 14.1 µM (active). For the molecule `C=CCNC(=O)c1onc(CSc2cccc3ccccc23)c1C(=O)O`, the “activity change, negative = inhibition” value was 13.7%.

In the case of `O=C(O)c1nn(CCSc2ccccc2F)c(=O)c2ccccc12`, the “activity change, negative = inhibition” value was -22.8%. The same measure, in the same setting: to `O=C(NC1CCC1)C1CCC(=O)N(Cc2ccccc2F)C1` (centres undefined) belongs -11.4%.

Regarding `CCCSc1nc2c(cnn2-c2ccccc2)c(=O)[nH]1`, the “activity change, negative = inhibition” value is 13.4%. Take `N#Cc1cc(S(=O)(=O)c2ccccc2)c(N)[nH]c1=O`: the “activity change, negative = inhibition” value was -20.3%. With `O=C(Nc1ccc(S(=O)(=O)N2CCOCC2)cc1)c1ccc([N+](=O)[O-])o1`, the Potency was 3.16 µM (active). On to `Cc1c(Cl)ccc2c(C(=O)O)cc(-c3ccccc3)nc12`, for which the “activity change, negative = inhibition” value is 13.9%.

With `Cc1ccc(-n2c(SCC(=O)Nc3ncc(Cl)cc3Cl)nc3ccccc32)cc1`, the Potency is 11.2 µM (active). With `O=C(Nc1ccccc1O)c1ccc([N+](=O)[O-])cc1`, the Potency was 15.8 µM (active). Same read-out and setting: to `Cc1cccc(OCC(=O)NNc2c3ccccc3nc3ccccc23)c1` belongs 11.2 µM (active). As for `Cc1c(/C=N/Nc2nc3ccccc3[nH]2)c2ccccc2n1C`, the Potency is 0.708 µM (active). `O=C(NCc1ccco1)c1cc2sccc2n1Cc1ccc(F)cc1`: the Potency is 12.6 µM (active). On the same count and under the same terms, to `Cn1c(=O)n(C)c2cc(NC(=O)CCl)ccc21` belongs 2.24 µM (active); to `COc1ccc2[nH]cc(C(=O)CCl)c2c1`, 12.6 µM (active). For `CCc1cc(SC#N)ccc1N`, the Potency was 10 µM (active). Regarding `COc1ccccc1N1CCN(S(=O)(=O)c2ccc(-n3cnnn3)cc2)CC1`, the “activity change, negative = inhibition” value was -28%.

As to `O=C(Cn1c(=O)c(=O)n(Cc2ccccc2)c2ccc(Cl)cc21)Nc1cccc(F)c1`, the Potency was 15.8 µM (active). With `Cc1nn(-c2ccccc2)c(N2CCCC2)c1/C=N/NC(=S)Nc1ccccc1F`, the Potency is 12.6 µM (active). The same measure, in the same setting: to `Cc1ccsc1/C=N/NC(=O)c1nnn(-c2nonc2N)c1-c1ccc2c(c1)OCO2` belongs 1.26 µM (active); to `COc1ccccc1-c1cc(C(=O)N/N=C/c2cccs2)c2ccccc2n1`, 5.62 µM (active); to `Cc1ccc(CN(Cc2ccccn2)C(=O)Nc2ccc(C)c(C)c2)cc1`, 14.1 µM (active).

Consider `O=C(/C=C/c1ccccc1)Nc1sc2c(c1C(=O)O)CCC2`, for which the “activity change, negative = inhibition” value was -6.98%. In the case of `Cc1cccc(Nc2nc3c(S(=O)(=O)c4ccccc4)nnn3c3ccccc23)c1C`, the Potency was 4.47 µM (active). Still for that read-out and setting: for `Cc1cc(C)c(OCC(O)CNC(C)(C)C)c(C)c1` (centres undefined) the value was 11.2 µM (active); for `O=C(C1=C[C@@H](c2csc3ccccc23)C[C@@H](OCCCCO)O1)N1CCN(Cc2ccc3c(c2)OCO3)CC1`, 10 µM (active).

As to `COc1cccc(NC(=O)c2ccc(CN3CCN(c4ccccc4)CC3)cc2)c1`, the Potency is 15.8 µM (active). Take `Cc1ccc(CS(=O)(=O)Cc2ccc(C(=O)NC3CCCC3)o2)cc1`: the Potency is 11.2 µM (active).

Regarding `O=C(CSc1nnc(NC(=O)c2ccccc2[N+](=O)[O-])s1)NCC1CCCO1` (centres undefined), the “activity change, negative = inhibition” value was 5.45%. `COc1cc2cc[n+](Cc3ccc([N+](=O)[O-])cc3)cc2cc1OC`: the Potency was 5.01 µM (active). For `O=C(CCl)c1ccc2c(c1)CCN2C(=O)C1CCCCC1`, the Potency is 11.2 µM (active). On the same count and under the same terms, for `CCn1c2ccccc2c2cc(Nc3cc(C)nc4ncnn34)ccc21` the value was 0.251 µM (active); for `O=C(c1ccc(S(=O)(=O)Cc2cc(F)ccc2F)c([N+](=O)[O-])c1)N1CCCC1`, 12.6 µM (active). Regarding `O=C1C(=O)c2ccccc2C(O)=C1C1CCC(c2ccc(Cl)cc2)CC1` (centres undefined), the Potency is 0.02 µM (active). As for `CCCc1c(NC(=O)Nc2ccc(F)cc2)cnn1-c1ccccc1`, the Potency is 15.8 µM (active). Still for that read-out and setting: to `COc1cnc(-c2ccccn2)nc1N(C)c1ccccc1` belongs 3.55 µM (active); to `COc1ccc(N2CCN(C(=O)CSc3nc4cc(OC)c(OC)cc4cc3C#N)CC2)cc1`, 7.94 µM (active).

Regarding `CC1CCC/C=C/C(=O)c2c(O)cc(O)cc2CC(=O)O1` (centres undefined), the Potency is 7.08 µM (active). On the same count and under the same terms, for `CCOc1ccccc1NC(=O)C(CC)Sc1nc2ccsc2c(=O)n1CCC(=O)O` (centres undefined) the value was 12.6 µM (active). `COCCn1c(C)cc(C(=O)CSc2cc(C)c3ccc(OC)cc3n2)c1C`: the Potency is 12.6 µM (active).

As to `CC(C)(C)OC(=O)[C@H]1[C@H](c2ccc([N+](=O)[O-])cc2)C2(C(=O)c3ccccc3C2=O)C2c3ccccc3C=NN21` (some centres undefined), the Potency was 4.47 µM (active). The same measure, in the same setting: for `CN(C)c1ccc(O)c2c1CC1CC3[C@@H](N(C)C)C(=O)C(C(N)=O)=C(O)[C@]3(O)C(=O)C1=C2O` (some centres undefined) the value was 2.24 µM (active). Turning to `CCC(=O)N1CCc2cc(S(=O)(=O)N3CCN(c4cc(Cl)ccc4C)CC3)ccc21`, the “activity change, negative = inhibition” value was -15.3%.

With `O=C(CSc1nc(-c2ccco2)cc(C(F)(F)F)n1)Nc1ccccc1C(F)(F)F`, the Potency is 14.1 µM (active). For `Cc1onc(NC(=O)c2ccc([N+](=O)[O-])o2)c1Br`, the Potency was 12.6 µM (active). Take `O=C(Nn1c(COc2ccccc2)nc2ccccc2c1=O)C(Cl)(Cl)Cl`: the “activity change, negative = inhibition” value is -23.8%.

As for `COC(=O)c1cn(C)c2ccc(S(=O)(=O)N3CCCC3)cc2c1=O`, the “activity change, negative = inhibition” value was -9.9%. For the molecule `CCOc1cc(/C=C/C(=O)Nc2ccc(C(=O)NCCN(CC)CC)cc2)ccc1OCC(C)C`, the Potency is 1.78 µM (active).
